CSC inhib = blocks cancer stem cells; cancer stem cell-like cells viability, luminescence; inhibition, % at 7.5 µM; 300,000 compounds, 1.1% hits; AID 2717; in the data active = inhibition above about 75%; inconclusive = no clear call, values can overlap the other calls; tested in HMLE shEcad cells
MPTP inh = inhibitors of mitochondrial permeability transition pore; isolated mouse mitochondria, Ca2+ swelling absorbance, 30 min; inhibition, % at 10 µM; AID 602449; 360,000 compounds, 1.4% hits;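 active = inhibition of 50% or more, scaled per plate between neutral and stimulator controls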
Mdm2 MdmX PPI = human Mdm2/MdmX binding inhibition. inhibition, % at 8 µM. 330,000 compounds, 3% hits. SaOS-2 split-luciferase Mdm2/MdmX complementation, luminescence. AID 485346;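 active = inhibition of at least 50% at 8 µM in the primary screen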
Target sequence (O15151 whole entry, looked up): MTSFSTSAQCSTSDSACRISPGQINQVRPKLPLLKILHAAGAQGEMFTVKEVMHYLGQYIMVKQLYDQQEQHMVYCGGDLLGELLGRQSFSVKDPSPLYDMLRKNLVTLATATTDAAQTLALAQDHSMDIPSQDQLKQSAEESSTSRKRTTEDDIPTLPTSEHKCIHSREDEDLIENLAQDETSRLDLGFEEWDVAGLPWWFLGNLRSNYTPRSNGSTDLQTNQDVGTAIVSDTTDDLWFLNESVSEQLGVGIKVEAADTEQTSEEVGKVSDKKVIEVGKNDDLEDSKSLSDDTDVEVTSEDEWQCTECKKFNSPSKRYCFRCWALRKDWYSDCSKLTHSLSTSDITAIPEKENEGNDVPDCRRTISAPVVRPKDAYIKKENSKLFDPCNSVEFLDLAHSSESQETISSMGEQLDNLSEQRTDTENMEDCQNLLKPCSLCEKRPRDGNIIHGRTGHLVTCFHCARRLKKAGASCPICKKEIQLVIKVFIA
Target sequence (Q00987 whole entry, looked up): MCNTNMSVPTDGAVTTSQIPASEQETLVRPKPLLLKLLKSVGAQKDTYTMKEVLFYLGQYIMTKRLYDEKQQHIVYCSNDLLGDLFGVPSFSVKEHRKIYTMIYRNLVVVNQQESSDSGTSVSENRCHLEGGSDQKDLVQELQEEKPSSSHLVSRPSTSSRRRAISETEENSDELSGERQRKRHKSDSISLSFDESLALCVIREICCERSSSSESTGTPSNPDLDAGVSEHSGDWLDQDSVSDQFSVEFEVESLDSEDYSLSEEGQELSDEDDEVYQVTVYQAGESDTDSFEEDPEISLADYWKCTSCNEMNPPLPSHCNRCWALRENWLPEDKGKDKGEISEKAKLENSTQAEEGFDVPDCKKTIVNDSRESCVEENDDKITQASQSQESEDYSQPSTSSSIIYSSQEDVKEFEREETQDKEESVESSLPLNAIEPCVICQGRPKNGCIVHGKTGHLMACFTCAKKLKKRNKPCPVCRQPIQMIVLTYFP
Beta cell apopt = blocks beta cell apoptosis | INS-1E cytokine-induced death, ATP luminescence, 48 h; percent of positive-control rescue, neutral wells zero | protection from apoptosis, % (no concentration beside the values) | 300,000 compounds, 0.8% hits | AID 435005;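 active = Every replicate reaches about 75%, or at least half do and their mean reaches it too, limit read from the data; inconclusive = At least half of replicates reach the limit but their mean does not; inactive = Under half of replicates reach the limit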;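 also: higher means more ATP so stronger rescue from cytokine killing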
Calb FLC = C. albicans growth modulation with fluconazole. growth inhibition, % (no concentration beside the values). C. albicans CaCi-2 (fluconazole-resistant clinical isolate) + fluconazole, Alamar Blue growth, 48 h. AID 1979. 300,000 compounds, 0.57% hits;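 active = growth inhibition above about 58% in most replicates, limit read from the data, passing the limit was not always enough; inconclusive = exactly half the replicates above a set limit; inactive = most replicates below a set limit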;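 also: all wells also contain fluconazole at 8 µg/ml as a sub-toxic cotreatment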
Rh123 counter = membrane potential counter-screen of mitochondrial pore inhibitors; inhibition, % at 10 µM; 5,000 compounds, 78% hits; shares compounds with MPTP inh; AID 624504; isolated mitochondria, Rhodamine 123 fluorescence; in the data active = inhibition above about 22%
MPTP swell DR = MPTP inhibition, dose response swelling confirmation; shares compounds with MPTP inh; IC50, µM; isolated mitochondria swelling, absorbance; 780 compounds, 58% hits; AID 651561; in the data active = IC50 below about 20 µM
MPTP cs DR = counter-screen for mitochondrial permeability transition pore inhibitors, dose response; shares compounds with MPTP inh; isolated mitochondria counterscreen, fluorescence read-out; IC50, µM; 780 compounds, 49% hits; AID 651564; in the data active = IC50 below about 80 µM
Each line names hits and unclear results; the compound was inactive in the other large screens (follow-up assays come after a bar, where shown); ! = not confirmed by another sample. The list is not random: actives were taken first. Their share in the collection is about 4.8%.

COc1cc(NC(=O)Cn2nc(C(F)(F)F)c(Br)c2C)cc([N+](=O)[O-])c1	MPTP inh 85 | Rh123 counter 82
CCOC(=O)N(C)OC(=O)Nc1ccc(Cl)c(Cl)c1	MPTP inh 73.4 | Rh123 counter 83.1
COCCn1c(C)cc(C(=O)CSc2nc3ccccc3c(=O)[nH]2)c1C	MPTP inh 64 | Rh123 counter inactive | MPTP swell DR inactive | MPTP cs DR 45
CCOc1ccccc1C(=O)Nc1nnc(Cc2ccc(OC)c(OC)c2)s1	none (no result: Beta cell apopt)
Cc1cc(C(=O)O)ccc1-c1ccc(/C=C2\NC(=O)N(Cc3ccc(F)cc3)C2=O)o1	none
CCN(CC)c1ccc(C(=O)OCC(=O)NC(C)(C)C)cc1	none
Cc1cc2c(NC(=O)Nc3ccc(C(C)(C)C)cc3)cccc2nn1	MPTP inh 85 | Rh123 counter 81
CC[C@@]12C(=O)N(c3cccc(Cl)c3)C(=O)N1[C@H](c1ccc(Br)cc1)[C@@H]1C(=O)N(C(C)(C)C)C(=O)[C@@H]12	none
CSc1nc2ccc(NS(=O)(=O)c3ccc(Br)s3)cc2s1	MPTP inh 84 | Rh123 counter 75
O=S(=O)(c1ccccc1)N1CCN(c2ccnc3cc(Cl)ccc23)CC1	none
COc1cccc2c1C(=O)c1c(O)c3c(c(O)c1C2=O)C[C@@](O)(C(=O)CO)C[C@@H]3OC1CC(N)C(O)C(C)O1 (stereo not given in full)	none (no result: CSC inhib, Mdm2 MdmX PPI, Beta cell apopt, Calb FLC)
CCc1ccc(NC(=O)c2ccc(F)c(S(=O)(=O)N(CC)c3ccccc3)c2)cc1	MPTP inh 62 (no result: CSC inhib, Beta cell apopt) | Rh123 counter 76
Cc1ccc(C)c(Oc2cc(NC(=O)CCCn3nc(C)c([N+](=O)[O-])c3C)cc([N+](=O)[O-])c2)c1	MPTP inh 94 | Rh123 counter 75
CC(C)N1C(=O)c2ccccc2NC(=O)C1C(=O)NCc1ccccc1 (stereo not given)	none (no result: CSC inhib, Mdm2 MdmX PPI, Beta cell apopt, Calb FLC)
Cc1cc(C(=O)N/N=C/c2ccc(-c3cccc(Cl)c3)o2)n[nH]1	none
O=C1CN(C(=O)CSc2nc(-c3ccccc3)cs2)c2ccccc2N1	Calb FLC inconclusive (no result: CSC inhib)
O=C(Nc1nnc(SCc2ccc(F)cc2)s1)c1cccnc1Cl	none
COc1ccccc1N1CC(C)(C)C(=O)N(C(=O)c2ccc(C)cc2)C1=S	none
S=C(NCc1cccnc1)Nc1ccc(Oc2ccccc2)cc1	MPTP inh 69 | Rh123 counter 60
CCN1C(=O)/C(=C\c2cn(CCC#N)nc2-c2ccc(F)cc2)SC1=S	none
COc1ccc(NC(=O)C2c3ccccc3OCC(=O)N2CC(F)(F)F)cc1 (stereo not given)	none (no result: CSC inhib, Mdm2 MdmX PPI, Beta cell apopt, Calb FLC)
CCOC(=O)c1sc(NC(=O)CSc2n[nH]c(-c3ccncc3)n2)c(C#N)c1C	MPTP inh 77 | Rh123 counter 80
CC1(C)CC(=Cc2cc(O)ccc2[N+](=O)[O-])C(=O)c2ccccc21	MPTP inh 91 (no result: CSC inhib, Mdm2 MdmX PPI, Beta cell apopt, Calb FLC) | Rh123 counter 94
O=C(/C=C/c1ccc(Cl)cc1)c1cccnc1	none
COc1cc(C#N)ccc1OC(=O)C1CCN(C(=O)c2ccc(F)cc2)CC1	none
Cc1ccccc1NC(=O)c1ccc([N+](=O)[O-])o1	none
O=C(NCCc1ccc(F)cc1)Nc1ccc([N+](=O)[O-])cc1	MPTP inh 82 | Rh123 counter 79
CCOC(=O)c1ccc(NC(=O)CCc2nc(-c3ccccc3)no2)cc1	MPTP inh 62 | Rh123 counter 69
COc1ccc(CCNC(=O)C2CCN(Cc3nc(-c4ccccc4C)oc3C)CC2)cc1OC	MPTP inh 82 | Rh123 counter inactive | MPTP swell DR 9.7 | MPTP cs DR 23
CCc1ccccc1Nc1ccc(C(=O)O)cc1N	MPTP inh 62 (no result: CSC inhib) | Rh123 counter inactive | MPTP swell DR inactive | MPTP cs DR inactive
O=C(CSCc1ccccc1)NNC(=S)Nc1cccc(Cl)c1Cl	MPTP inh 92 | Rh123 counter 103
COc1cc(N(C)C)ccc1C=c1c2ccccc2n2c1cc(-c1ccccc1)[n+]2C	MPTP inh 56 (no result: CSC inhib, Mdm2 MdmX PPI, Beta cell apopt, Calb FLC) | Rh123 counter 77
CC(C)=CCCC(C)c1cc(C(=O)NCCc2ccc(O)cc2)c(N)s1 (stereo not given)	none (no result: CSC inhib, Mdm2 MdmX PPI, Beta cell apopt, Calb FLC)
COc1ccccc1-n1c(SCC(=O)c2ccc(O)cc2O)nc2cc([N+](=O)[O-])ccc21	MPTP inh 88 (no result: CSC inhib) | Rh123 counter 66
Cc1noc(C)c1CSCC(=O)N(C)CC(=O)Nc1ccc(Cl)cc1	none
CC(C)CC(=O)NC(NC(=S)Nc1ccccc1)C(Cl)(Cl)Cl (stereo not given)	none
COc1ccc(-c2cc(C(=O)Nc3cc(OC)cc(C(=O)Nc4cccc(C(F)(F)F)c4)c3)[nH]n2)cc1	MPTP inh 55! | Rh123 counter 56
COc1ccc(-c2cc(C(=O)Nc3sc4c(c3C#N)CCCC4)c3ccccc3n2)cc1	none (no result: Mdm2 MdmX PPI, Calb FLC)
CCn1c(=O)c2ccccc2n2c(SCC(=O)N3CCCc4ccccc43)nnc12	MPTP inh 54 | Rh123 counter inactive | MPTP swell DR inactive | MPTP cs DR inactive
C#CCOCCOCCOCCNc1nc(N2CCN(C(=O)[C@H]([C@@H](C)CC)n3cc([C@@H](N)CC(C)C)nn3)CC2)nc(N2CCN(C(=O)[C@H](CCCCN)n3cc([C@@H](N)CC(C)C)nn3)CC2)n1	none (no result: MPTP inh)
Cc1cc(C)cc(-n2cccc2/C=C2/C(=N)N3C(=NC2=O)SN=C3S(C)(=O)=O)c1	MPTP inh 62.7 | Rh123 counter 49.6
S=C(NCc1ccncc1)Nc1ccc(Cl)c(Cl)c1	MPTP inh 88 | Rh123 counter 92
COc1cc(C)c(NC(=S)Nc2cccc(Cl)c2)cc1OC	MPTP inh 82.8 | Rh123 counter 82.9
CCOC(=O)C1(CCOc2ccccc2)CCN(Cc2ccc(OC)cc2)CC1	MPTP inh 87 (no result: Mdm2 MdmX PPI) | Rh123 counter 36
Cc1ccc(S(=O)(=O)N/N=C\c2ccc3c(c2)OCO3)c(C)c1	none
CCCN1CCN(C(=O)c2cc(COc3ccc4ncccc4c3)on2)CC1	MPTP inh 86 | Rh123 counter 56
Cc1ccc(NC(=O)c2cccc(S(=O)(=O)N3CCc4ccccc4C3)c2)nc1	none
CCOc1ccc(NS(=O)(=O)c2ccc(C(=O)NCC(c3ccc(OC)cc3)N3CCCC3)cc2)cc1 (stereo not given)	MPTP inh 85 (no result: CSC inhib) | Rh123 counter inactive | MPTP swell DR 9 | MPTP cs DR inactive
Cc1ccc(Nc2nc(OC(C(F)(F)F)C(F)(F)F)nc(N3CCOCC3)n2)cc1	MPTP inh 71.7 | Rh123 counter inactive | MPTP swell DR inactive | MPTP cs DR inactive
CCC1SC(=NC(=O)c2ccc(Cl)c(Cl)c2)NC1=O (stereo not given)	MPTP inh 76.0 | Rh123 counter 100.3
Cc1cccc(OCC(=O)NCCCNC(=O)c2ccc(C)nc2)c1	none
CCN(CC(=O)Nc1ccccc1C(F)(F)F)C(=O)c1ccccc1Cc1ccccc1	none
CCOC(=O)c1ccc(NC(=O)CCc2nc(-c3ccccc3Cl)no2)cc1	MPTP inh 89 | Rh123 counter 76

Screens from PubChem.
